From PubChem
JMJD2A Tudor = inhibitors of human JMJD2A Tudor domain. O75164. AlphaScreen JMJD2A-Tudor / H3K4me3 peptide binding. Potency, µM (top dose mostly 114 µM), without a hit: top-dose activity change, negative = inhibition, actives largely listed as inhibitors. hit rate 4.4% among 390,000. AID 504339; also: % is scaled to controls: 0 for no effect and ±100 for the full control effect; nearly all actives have a fitted effect of over 50% in size
PLK1 PBD inh = blocks phosphopeptide binding to human PLK1 polo-box domain. Potency, µM, for the others: max response, negative = inhibition, most hits filed as inhibitors. Plk1 PBD binding of FITC phosphopeptide, fluorescence polarization. hit rate 2.8% among 360,000. AID 720504; also: series mostly up to about 57 µM; % is scaled to controls: 0 for no effect and ±100 for the full control effect; nearly all actives have a fitted effect of over 65% in size
L3MBTL1 block = inhibitors of human L3MBTL1; Potency, µM (highest dose often 57.1 µM), inactives show top-dose activity, negative = inhibition, actives largely listed as inhibitors; Q9Y468; hit rate 0.66% among 230,000; AID 485360; AlphaScreen L3MBTL1–H3K9me1 peptide binding; also: % is scaled to controls: 0 for no effect and ±100 for the full control effect; nearly all actives have a fitted effect of over 60% in size
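Displacement of a biotinylated histone H3(1-15) peptide monomethylated at Lys9 (75 nM) from L3MBTL1 (50 nM) was measured by AlphaScreen after a 30 min room-temperature compound incubation; cefsulodin titration served as intraplate control.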
HP1b binding inh = HP1-beta chromodomain-methylated histone interaction inhibition; P83916; AlphaScreen HP1-beta / biotin-H3K9me3 peptide binding; Potency, µM (series often up to 114 µM), for inactives: top-dose activity change, negative = inhibition, most hits filed as inhibitors; hit rate 0.56% among 390,000; also: nearly all actives have a fitted effect of over 70% in size
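AlphaScreen: HP1-beta (50 nM) preformed 30 min with biotin-H3(1-18)K9me3 peptide (50 nM) in PBS pH 7.4, 0.01% Tween-20. Compound added for 30 min at RT, then streptavidin donor/nickel chelate acceptor beads (10 ug/mL) for 30 min.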
BAZ2B inh = blocks human BAZ2B | Potency, µM (top dose mostly 114 µM), inactives show top-dose activity change, negative = inhibition, actives largely listed as inhibitors | hit rate 4.4% among 360,000 | Q9UIF8 | AlphaScreen BAZ2B-H3K14Ac peptide displacement; also: % is scaled to controls: 0 for no effect and ±100 for the full control effect; nearly all actives have a fitted effect of over 60% in size
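Multi-concentration screen (max 110 uM) measuring displacement of acetylated histone H3 peptide from BAZ2B by AlphaScreen, using 50 nM protein, 50 nM peptide and 10 ug/mL streptavidin donor plus Ni-chelate acceptor beads.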
VDR inh = blocks the human vitamin D receptor; Potency, µM, without a hit: max response, negative = inhibition, hits mostly inhibitors; VDR-SRC2-3 peptide fluorescence polarization, 2 h; hit rate 0.93% among 400,000; also: % is scaled to controls: 0 for no effect and ±100 for the full control effect
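Measured by FP: displacement of SRC2-3 coactivator peptide from VDR by library compounds, following a two-hour ambient incubation.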
Active calls of the source: *; ? = inconclusive; / = no result shown; [ ] = dose if it differs, or a comment. Only some compounds are listed: those with a hit (about 6.9% of all), similar ones and a draw of the others. Calls follow the shape of the dose curve; as a rule, active = well fitted curve in the direction sought with a large enough effect; inconclusive = small, poorly fitted or top-dose-only effect, or another doubt; inactive = no such curve, though single readings can be large; an effect the other way counts as inactive or inconclusive. Potency is read from the fitted curve at half-maximal effect.

SMILES	JMJD2A Tudor	PLK1 PBD inh	L3MBTL1 block	HP1b binding inh	BAZ2B inh	VDR inh
COc1cc2[nH]c(=S)nc(NC3CCCCCC3)c2cc1OC	-32%	-28%	/	-17%	-15%	?
CN(C)C1(CNCC(O)c2ccccc2)CCCCC1 (centres undefined)	20µM*	3%	/	?	71µM*	13%
CCCCc1ncc(CN2CCC(n3nccc3NC(=O)c3ccccc3OC)CC2)[nH]1	?	24µM*	/	12%	?	?
CCOC(=O)c1c(C)[nH]c(C)c1C(=O)COC(=O)CNC(=O)c1ccc(OCC)cc1	-8%[11.4 µM]	30µM*	-1%	-22%	-26%	-9%
Cc1cc2c(cc1NC(=O)c1ccccc1C)n(C)c(=O)c(=O)n2C	-16%	/	/	-16%	-3%	7%
COc1cccc(NC(=O)CSc2nccn2C2CCCC2)c1	-26%	/	/	12%	?	0%
COc1cc(C(=O)NCCc2ccc(F)cc2)c([N+](=O)[O-])cc1OC	-31%[57.1 µM]	13µM*	5%	?	2%	2%
Cc1ccc(NC(=O)C2CCCN(S(=O)(=O)c3ccc4c(c3)CCCC(=O)N4)C2)cc1N(C)C (centres undefined)	-26%	/	/	32%	3%[57.1 µM]	13%
Cc1noc(C)c1C(=O)N1CCC[C@@]2(CCN(c3cccc(-c4ccccc4)c3)C2)C1	/	/	/	/	/	40µM*
Cc1cc(=O)[nH]c(SCC(=O)Nc2ccc(F)c([N+](=O)[O-])c2)n1	-19%	-5%	6%	3%	/	6%
COc1ccccc1CNc1ncnc2ccc(-c3cccc(C#N)c3)cc12	/	/	/	/	/	-1%
O=C(O)c1ccc(C(=O)c2cc([N+](=O)[O-])cc([N+](=O)[O-])c2)cc1	-25%	2%	/	12%[57 µM]	/	-8%
CCOC(=O)C1=C(C)N=c2s/c(=C\c3ccncc3)c(=O)n2C1c1ccc2c(c1)OCO2 (centres undefined)	?	-8%	-13%	-11%	?	?
COc1ccc(C(=O)CSc2nc(C)cc(C)c2C(=O)Nc2ccccc2C)cc1	-1%	/	/	24%	-4%	7%
Cc1ccc(CN(C)C(=O)c2cc(COc3ccc(F)cc3Cl)on2)o1	?	15µM*	18%	-11%	10%	?
COc1cccc(C(c2sc3nc(-c4ccco4)nn3c2O)N2CCN(C)CC2)c1 (centres undefined)	-4%	/	/	39%	-12%	4%
CNC(=O)CCCc1nc(-c2ccccc2Cl)no1	-22%	24µM*	/	-14%	1%	-8%
CNC(=O)Cn1cc(S(=O)(=O)Cc2ccccc2F)c2ccccc21	-15%	/	/	-16%	-10%	-3%
CCCCC(=O)NC(c1ccc(Cl)cc1)c1ccc2cccnc2c1O (centres undefined)	56µM*	27µM*	/	12%	/	?
O=C(CCN1CCN(c2ccccc2)CC1)c1ccc(Cl)cc1	-22%	?	/	33%	-27%	79µM*
C#CCCCCCCCCCCCc1ccco1	/	/	/	/	/	35µM*
Cc1c(NC(=O)c2c(NC(=O)CNC3CC3)sc3c2CCCC3)c(=O)n(-c2ccccc2)n1C	56µM*	3%	0%	0%	?	-16%
CCCCCCn1c(=O)[nH]c2nc3cc(N)c(C)cc3nc2c1=O	-21%	3µM*	-5%	5%	3%	?
O=C(Cn1ncc2c([nH]c3ccccc32)c1=O)NCc1cccc(Cl)c1	-10%	/	/	17%	-6%	7%
CCCCNC(=O)CCCN1C(=O)c2cccnc2Sc2ccccc21	-1%	-1%	/	44%	12%	-8%
SMILES	JMJD2A Tudor	PLK1 PBD inh	L3MBTL1 block	HP1b binding inh	BAZ2B inh	VDR inh
CCOc1cccc(C(=O)Nc2ccc(N(CC)CC)cc2)c1	25µM*	0%	?	?	40µM*	-6%
Cc1ccc2ccccc2[n+]1CCCS(=O)(=O)[O-]	-18%	-26%	-10%	55%	-29%	5%
Cc1nc(C(F)(F)F)ccc1C(=O)N1CCC1(C)C(=O)NS(C)(=O)=O (centres undefined)	/	-2%	/	/	/	/
CCO/C(=C/c1sc2ccc(OC)cc2[n+]1CCCS(=O)(=O)[O-])CC	23%	-21%	/	69%	-10%	-29%
CCOc1cc(/C=C2\C(=O)N(Cc3ccc(C)cc3)C(C)=C2C(=O)OC)ccc1O	25µM*	1%	-15%	-96%	?	?
CCCCN(CC)Cc1ccc(CNC(=S)Nc2c(C)cc(C)cc2C)o1	-27%	13µM*	/	-4%	-6%	-6%
COc1cccc(OCc2cc(C3Nc4ccccc4C(=O)N3c3ccccc3)ccc2OC)c1 (centres undefined)	-4%[57.1 µM]	/	/	18%[57 µM]	/	-17%
O=C(/C=C/c1ccco1)Nc1nc(-c2ccccn2)cs1	50µM*	-26%	/	45µM*	28µM*	?
Cc1nc2ccn(Cc3cccs3)c(=O)c2cc1C(=O)Nc1ccccc1	-9%	/	/	15%	-17%	0%
COc1ccc2[nH]c(=O)c(-c3nnn(-c4ccc(Cl)nc4)n3)cc2c1	50µM*	?	/	4%	/	-8%
O=C(Cn1nc(N2CCN(c3ccccc3)CC2)ccc1=O)NCc1ccccc1F	-21%	/	/	13%	-11%	12%
COc1ccc(OC)c(C(=O)NC(CC(N)=O)c2ccc(N3CCC(Cc4ccccc4)CC3)c([N+](=O)[O-])c2)c1 (centres undefined)	?	1%	-9%	-20%	45µM*	-5%
CCCC(=O)N1CCCC1(C)C(=O)NCc1ccc(F)cc1Cl (centres undefined)	/	-2%	/	/	/	/
COC(=O)c1cc(OC)c(OC)cc1NC(=O)CCCCCN1C(=O)CCC1=O	17%[11.4 µM]	30µM*	1%	-4%	-3%	-4%
Clc1ccc(OCCCCCN2CCCC2)c(Br)c1	2µM*	2%	-10%	?	79µM*	-1%
COc1cc(OC)c(NC(=O)CSc2cc(=O)n(C)c3ccc(Cl)cc23)cc1Cl	-4%	/	/	24%	-9%	-22%
Cc1ccc(O)c(C(=O)/C=C/c2ccc3c(c2)OCCCO3)c1	16µM*	-2%	?	?	28µM*	?
CSc1cccc(NC(=O)COc2ccccc2)c1	?	3µM*	8%	?	14%	-21%
Cc1cccc(NC(=O)CCC(=O)OCC(=O)c2ccc(Oc3ccc([N+](=O)[O-])cc3)cc2)c1	-19%	11µM*	2%	-4%	-4%	?
Cc1ccc(SCC(=O)Nc2nnc(C(C)(C)C)s2)cc1	-12%	21µM*	-3%	7%	-32%	4%
